This is a sample that favours compounds with a hit; in the whole collection about 21% have one here.
Shiga toxin inh – inhibitors of Shiga toxin in Vero cells | inhibition, % at 38.7 µM | Vero cells, Shiga toxin protein synthesis inhibition reporter | actives 9.2% (n = 290,000); in the data active = inhibition mostly above about 28%, no sharp cut-off; inactive = mostly below about 43%; note: 0% is about no effect
Pf growth 48h – inhibits P. falciparum growth in the first generation, 48 h; P. falciparum luciferase growth in erythrocytes, 48 h; Potency, µM (titrated, usually from 28.7 µM), without a hit: at the highest dose activity change, negative = inhibition, hits mostly inhibitors; actives 5.9% (n = 310,000); note: potency is the fitted concentration of half-maximal effect; % is set by controls: 0 for no effect and ±100 for the full control effect
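Read-out is firefly luciferase luminescence from an integrated reporter in P. falciparum, so falling signal marks reduced parasite growth. Infected erythrocytes were at 2% hematocrit and 0.1% parasitemia (final) in Albumax-supplemented RPMI 1640.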
Pf growth 96h – P. falciparum growth inhibition at 96 hours; P. falciparum luciferase reporter growth, 96 h; Potency, µM (doses to about 28.7 µM), for the others: at the highest dose activity change, negative = inhibition, most hits filed as inhibitors; actives 6.9% (n = 320,000); AID 504834; note: potency is the fitted concentration of half-maximal effect; % is set by controls: 0 for no effect and ±100 for the full control effect
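96 h incubation, 37 C, 5% CO2, of luciferase-reporter P. falciparum-infected RBCs (2% hematocrit, 0.05% parasitemia final) with test compounds; endpoint luminescence.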
CHX counter – affects cycloheximide protein synthesis inhibition readout, counter-screen. cell reporter, cycloheximide protein synthesis inhibition counterscreen. max response, %. actives 12% (n = 300,000); in the data active = max response mostly above about 13%, no sharp cut-off; inactive = mostly below about 14%; note: read at 38.3 µM for the half of the compounds with a filed dose; 0% is about no effect
Starred values were filed as active, the others as inactive; i = inactive; ? = inconclusive; . = no result shown. Unless noted, calls come from the whole dose curve; as a rule, active = well fitted inhibition curve with a large enough effect; inconclusive = small, poorly fitted or top-dose-only effect, or another doubt; inactive = no such curve, though single readings can be large or run the other way.

SMILES	Shiga toxin inh	Pf growth 48h	Pf growth 96h	CHX counter
CN(C)/C=C/C(=O)c1ccc(-c2ccc(Cl)cc2Cl)o1	41	29%	51%	13
Cc1c(N2C(=O)CSC2c2ccc(F)cc2)c(=O)n(-c2ccccc2)n1C (stereo not drawn)	4	11%	3%	0
COc1ccc(CN(C)Cc2c(O)ccc3cc(Br)ccc23)cc1OC	-8	?	?	-5
CCc1noc(C)c1C(=O)NNC(=O)COc1ccccc1C	.	23%	12%	.
CC(NC(=O)CNC(=O)C1CCCCC1)c1ccc(S(N)(=O)=O)cc1 (stereo not drawn)	-14	26%	23%	1
COc1ccc(-c2noc(N3CCC(C(=O)NCc4ccc(Cl)cc4)CC3)n2)cc1	1	31%	-2%	0
CN(CCCC(=O)N1CCCC(C(N)=O)C1)S(=O)(=O)c1ccc(F)cc1 (stereo not drawn)	-13	-5%	-14%	4
CC(C)c1nnc(NC(=O)CCC(=O)Nc2ccccc2)s1	-5	-3%	16%	-1
N#CC(C#N)=NNc1ccc(OC(F)(F)F)cc1	60*	.	.	44*
COc1cccc(CNC(=O)COC(=O)CCCNC(=O)c2ccc(Cl)cc2)c1	.	10%	14%	.
CC12CC3CC(C)(C1)CC(C(=O)NCc1cccnc1)(C3)C2	-18	52%	3.7µM*	-1
CCCN(C(=O)c1cccs1)c1c(N)n(Cc2ccccc2)c(=O)[nH]c1=O	.	0%	?	.
CC(=O)OC1CCC2(C)C(COc3ccc4ccc(=O)oc4c3)C(C)(O)CCC2C1(C)C (stereo not drawn)	-12	?	9.3µM*	-2
COc1ccc(CNC(=O)C2CSC(c3ccc(OC)cc3)N2C(C)=O)cc1 (stereo not drawn)	-7	.	-42%	3
N#CCSc1ccccc1NC(=O)COC(=O)CCNC(=O)c1ccc([N+](=O)[O-])cc1	.	13%	3%	.
COC(=O)[C@@]1(Cc2ccc(OC)cc2)[C@H]2c3cc(C(=O)N(C)C)n(CCc4ccc(OC)c(Br)c4)c3C[C@H]2CN1C(=O)c1ccccc1	-13	2.1µM*	2.1µM*	-3
CCc1ccc(/C=N/NC(=O)C(=O)NCCCN2CCOCC2)cc1	-6	13%	-10%	-5
Cn1nc(C(=O)Nc2cccc(C(=O)NC3CC3)c2)c2ccccc2c1=O	.	-4%	16%	.
Cc1cc(NC(=O)/C=C/c2cccc(F)c2)n(-c2nc3ccccc3[nH]2)n1	-3	-70%	0%	12
O=C(Nc1ccccc1)Nc1ccc2c(c1)CCC2	156*	73%	4%	81*
COc1ccc(C)cc1NC(=O)CSc1ccc(-c2ccccn2)nn1	20	?	9.3µM*	11*
COc1ccc(NC(=O)c2sc3ncn(CC(=O)N4CCN(c5ccccn5)CC4)c(=O)c3c2C)c(OC)c1	-15	1%	24%	-2
COc1ccc(-c2oc3cc(OC)c(O)c(OC)c3c(=O)c2OC)cc1O	-14	?	10µM*	1
CN(C)S(=O)(=O)c1cccc(C(=O)NCCNC(=O)c2cccc(S(=O)(=O)N(C)C)c2)c1	21	0%	-4%	-1
Cc1ccc(Nc2c(-c3ccc(C)o3)nc3cnccn23)cc1	-13	.	0.74µM*	-1
SMILES	Shiga toxin inh	Pf growth 48h	Pf growth 96h	CHX counter
CC(C)(C)NC(=O)C(c1cccs1)N(Cc1ccc(F)cc1)C(=O)c1csnn1 (stereo not drawn)	-6	9.3µM*	33%	1
COC(=O)C1=CN(c2cccc(Cl)c2)C=C(C(=O)OC)C1c1cccc(OC)c1	-3	12µM*	54%	-5
CCc1ccc(S(=O)(=O)Nc2c(C)n(C)n(-c3ccccc3)c2=O)cc1	-3	2%	1%	-3
CC(=O)Nc1ccc(S(=O)(=O)NCCC(=O)OC(C)C(=O)NC2(C#N)CCCCC2)cc1 (stereo not drawn)	.	-26%	11%	.
Cc1occc(=O)c1OCc1ccc(Cl)cc1Cl	-7	26%	26%	1
COc1cc(OC)cc(C(=O)OCC(=O)NCCCc2ccccc2)c1	-3	16%	9%	-2
CC(C)CN1C(=O)C(=O)N(CC(=O)c2ccc3c(c2)OCO3)C1=O	.	6%	32%	.
c1ccc(-c2ccc(-c3nc(-c4ccccn4)no3)cc2)cc1	-6	.	?	-8
Cc1ccc(NC(=O)CSCC(=O)OC(C)C(=O)Nc2ccccc2C)cc1 (stereo not drawn)	.	21%	47%	.
O=C(CN1C(=O)S/C(=C\c2ccc(C(=O)O)cc2)C1=O)Nc1ccccc1	.	26%	-2%	-3
O=C1CCC(=O)N1c1ccc(CSc2nc3ccccc3[nH]2)cc1	87*	60%	39%	27*
CCOc1ccc(CN(C)CC(O)COC(c2ccc(OC)cc2)c2ccc(OC)cc2)cc1 (stereo not drawn)	19	10µM*	10µM*	-3
Cc1ccc2c(c1)c(C)c(C)n2CC(O)CN1CCOCC1 (stereo not drawn)	-3	12µM*	36%	-4
NC(=NCc1ccc2c(c1)OCO2)NC(=O)c1ccccc1	2	9%	30%	-3
Cc1cccc(-c2noc(-c3ccoc3C)n2)c1	100*	168%	82%	35*
COCCNC(=O)c1ccc(N2CCCCC2)c(NS(=O)(=O)c2ccc(C)cc2)c1	-1	5.2µM*	400%	16*
O=C(COc1ccc(Br)cc1CNC1CCCC1)Nc1ccccc1	-14	13µM*	-20%	-1
COc1ccc(Br)cc1C1CC(=O)C(C)C(c2cc(Br)ccc2OC)N1 (stereo not drawn)	-2	?	16%	3
CC(C)CCC(CC(C)O)c1n[nH]c(=S)n1-c1ccccc1 (stereo not drawn)	-9	-1%	2.3µM*	9
Cc1ccc(OCc2cc(C(=O)N(C)CCc3ccccn3)no2)cc1C	109*	?	-19%	83*
O=C(CN1CCSc2ccccc21)NCCCc1ccccc1	86*	85%	?	37*
Cc1cccc(OCCCC(=O)NNC(=O)c2ccccn2)c1	.	2.3µM*	1.7µM*	.
CCN(Cc1nc(-c2cccc(Cl)c2)no1)CC1CCCO1 (stereo not drawn)	24	37%	?	13*
CCCC(=O)N1CCN(c2ccc(NC(=O)c3cccs3)cc2Cl)CC1	-12	?	126%	1
CCn1c(SCC(=O)Nc2ccccc2F)nnc1-c1cnccn1	8	11%	-3%	10
SMILES	Shiga toxin inh	Pf growth 48h	Pf growth 96h	CHX counter
COC(=O)c1c(C(=O)OC)c(-c2cccc(F)c2)n2c1CS(=O)(=O)C2	-3	-8%	-17%	-6
COc1cc(C(=O)OC2CC3CCC2(C)C3(C)C)ccc1OC(C)=O (stereo not drawn)	-4	?	?	16*
O=S(=O)(Cc1ccccc1)Nc1ccc(Br)cn1	-4	-9%	?	-3
O=C(Cc1ccc(Cl)c(Cl)c1)NNC(=S)NCC1CCCO1 (stereo not drawn)	-3	4%	?	-2
CC1CCC2C(C)C3C(CC4[C@@H]5CC=C6C[C@@H](O)CC[C@]6(C)C5CC[C@]34C)N2C1 (stereo partly drawn)	-5	.	.	14
COc1ccc(C(=O)NC(=S)NNC(=O)c2ccncc2)cc1Br	.	13µM*	?	.
Cc1ccc(Oc2ccc(Cl)cc2N)cc1	100*	52%	17%	38*
O=C(Nc1cccnc1Cl)c1cc2c(s1)-c1ccccc1OC2	27*	44%	?	26
C(/CCc1ccccc1)=N\Nc1nc2ccccc2[nH]1	47*	?	?	27*
CCc1noc(C)c1C(=O)NCCN1C(=O)S/C(=C\c2ccc(OC)cc2)C1=O	.	32%	34%	.

Screens as filed in PubChem BioAssay.
